PubChem BioAssay (NCI)
The panel holds about 83,000 compounds, 20% with a hit somewhere; the sample as a whole holds those more often.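 48-hour exposure, single concentration, 96-well plates; percent growth endpoint where 0 means no net growth. Active: below 10.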 A number with no mark means an inactive call. Active and inactive are the calls of the source.

System: HL-60(TB) leukemia
Experiment: NCI-60 one-dose screen, 48 h (100 = growth as untreated, 0 = no growth, -100 = all killed)
Conditions: 10 µM unless noted

SMILES	growth
COc1ccc(C2C(C#N)=C(N)Oc3c2sc2c(F)cccc32)cc1 (configuration not stated)	-29% (active)
COc1cc(NCCCCN=C(N)NC(N)=NC(C)C)c2ncccc2c1	55.9%
O=C1OC(N(Cc2ccc(Cl)cc2)c2ccccc2)c2ccccc21 (configuration not stated)	93.8%
N#Cc1nc(-c2ccc(Cl)cc2)oc1S(=O)(=O)N1CCN(c2ccc(F)cc2)CC1	66.3%
Cc1ccc(NC(=O)N/C(N)=N/c2nc(=O)c3ccccc3s2)cc1	33.7%
CC(=O)OC[C@H]1O[C@@H](n2c(=O)cc(N)[nH]c2=O)C(OC(C)=O)[C@@H]1OC(C)=O (some centres not stated)	107%
COc1cc(NC(=O)Nc2cnc(Nc3ccc(N4CCOCC4)cc3)nc2Oc2ccc(C(F)(F)F)cc2)cc(OC)c1	96.4%
CS(=O)(=O)Cc1cnc(C2OCCO2)s1	88.5%
COc1cc(NS(C)(=O)=O)ccc1Nc1c2ccc(Cl)cc2nc2c(OC)cccc12	-30.1% (active)
Cc1ccc(NC(=O)N2CCCCC2)cc1[N+](=O)[O-]	104%
CCOC(=O)c1c(Cl)c2c(n1Cc1ccc(OC)cc1)-c1oncc1CCC2	78.9%
C[C@H]1C(=O)C23CCC1C[C@@]21O[C@@H]2C(C)(C)C=CC(=O)C23COC1=O	97.8%
Cc1cc(N2CCCCC2)cc(C)c1-c1csc(NC(=O)c2ccncc2)n1	21.8%
Cc1ccc(S(=O)(=O)N2CCC(C(=O)Nc3ccc(F)cc3F)CC2)cc1	88.2%
COC(=O)C1(C)CCC[C@]2(C)[C@H]3C[C@H]4C(C(C)C)=C[C@]3(CC[C@@H]12)[C@H]1[C@@H]4[C@@H](OCC#CCN2CCOCC2)CC[C@@H]1OCC#CCN1CCOCC1 (some centres not stated)	88.7%
CCN1C(=O)N(CC)C2C1NN=c1s/c(=C3\C(=O)N(CCC(C)C)c4ccccc43)c(=O)n12 (configuration not stated)	-38.2% (active)
O=c1c2cccc3c(N4CCCC4)ccc(c32)c2nc3ccccc3n12	72%
CC1CC(C(C)(C)C)C(=O)C(C(C)(C)C)C1 (configuration not stated)	107%
Cc1nn(-c2ccccc2)c(Cl)c1/C=C(/NC(=O)c1ccccc1)c1nc2ccccc2[nH]1	85.5%

SMILES	growth
CC(C)NC(=O)OCC#CCOC(=O)NC(C)C	95.7%
CCOC(=O)c1sc2nc(-c3cc(OC)c(OC)c(OC)c3)nc(N3CCOCC3)c2c1C	24.7%
Cc1cccc(NC(=O)c2sc3nc4c(cc3c2N)CCC4)c1C	8.43% (active)
O=C(NNc1nc2cc(F)ccc2n2c(CN3CCOCC3)ccc12)c1ccccc1	-1.51% (active)
Nc1c(C(=O)Nc2ccccc2Cl)sc2nc3c(cc12)CN(Cc1ccccc1)CC3	75.6%
O=C(Nc1cccc(-n2ccc3c(NC(=O)c4ccccc4)nccc32)c1)c1cc(N2CCOCC2)cc(C(F)(F)F)c1	-13.1% (active)
COC(=O)c1cc2c(=O)[nH]cc3c2c(n1)CCC3	74.6%
[N-]=[N+]=Nc1ncc(-c2ccc(C(F)(F)F)cc2)c(NC2CCCCCC2)n1	-14.7% [100 µM] (active)
O=C(N=c1oc2ccccc2cc1-c1cc2ccccc2[nH]1)Nc1ccc(Cl)cc1	78.6%
CCC(C)N(CCNc1cc(OC)cc2cccnc12)CC(C)C (configuration not stated)	73.9%
Cn1cc(-c2ccc3nc(-c4ccc(CC(=O)Nc5cc(C(C)(C)C)no5)cc4)cnc3c2)cn1	18.5% [30 µM]
O=[N+]([O-])c1cccc(/C=N/NC(=S)NC23CC4CC(CC(C4)C2)C3)c1	101%
C(=C\c1cn(-c2ccccc2)nc1-c1ccccc1)/c1nnc(-c2c[nH]c3ccccc23)o1	98.1%
C/C(=C(/c1ccccc1)c1ccc(N2C(=O)c3cccc4c(N5CCN(C)CC5)ccc(c34)C2=O)cc1)c1ccccc1	99.3%
CC1OC(n2c3ccccc3c3c4c(c5c6ccccc6[nH]c5c32)C(=O)N(CCN2CCCC2)C4=O)CC(O)C1O (configuration not stated)	44.2%
COc1ccc(/C=C/C(=O)Nc2ccc(-c3nc4ccc(F)cc4s3)cc2)cc1	91.4%
CCNC(=O)OCCc1c2ccccc2nc2ccccc12	95.1%
Oc1c(CNCCNCc2cc(Cl)cc(Cc3ccccc3)c2O)cc(Cl)cc1Cc1ccccc1	-0.262% (active)
